KB-3-1 cytotox: qHTS assay for MDR1-selective chemotherapeutics: Primary screen using the parental adenocarcinoma cell KB-3-1; 1.4% of 400,000 active; KB-3-1 viability, CellTiter-Glo ATP luminescence, 72 h; AID 1347075, 2019; Potency, µM (titrated, usually from 46.1 µM), most hits filed as cytotoxic; also: % is scaled to controls: 0 for no effect and ±100 for the full control effect; nearly all actives have a fitted effect of over 60% in size
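KB-3-1 parental drug-naive adenocarcinoma cells in DMEM/10% FBS, incubated 72 h at 37 C with pin-transferred compounds across a concentration series. Viability by CellTiter-Glo luminescence; concentration-response curves fitted after normalization.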
HT1080NT lethal: qHTS for induction of synthetic lethality in tumor cells producing 2HG: qHTS for the HT-1080-NT fibrosarcoma cell line | 1.6% of 360,000 active | HT-1080-NT fibrosarcoma viability, CellTiter-Glo ATP luminescence, 48 h | Potency, µM (top dose mostly 46.1 µM), inactives show at the top dose activity, negative = less viability, usual class: cytotoxic | AID 686970, 2013;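 also: NT is the 2HG producing partner of a matched IDH1 knockdown line; 0% = DMSO-treated cells and -100% = media-only wells without cells; nearly all actives have a fitted effect of over 55% in size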
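Read-out is CellTiter-Glo luminescence after 10 minutes at room temperature, following 48 hours' compound treatment of HT-1080-NT cells (750 cells/well, RPMI, 5% FBS, 37 degrees C).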
MCF10A rereplic: A quantitative high throughput screen for small molecules that induce DNA re-replication in MCF 10a normal breast cells; MCF 10A DNA re-replication, Hoechst nuclear intensity, 48 h; Potency, µM (series often up to 46.1 µM), inactives show top-dose activity, positive = re-replication, usual class: activators; 2.9% of 350,000 active; also: % of control where 0% means no effect; nearly all actives have a fitted effect of over 50% in size
SW480 rerep: A quantitative high throughput screen for small molecules that induce DNA re-replication in SW480 colon adenocarcinoma cells; SW480 DNA re-replication, Hoechst DNA content imaging, 48 h; Potency, µM (series often up to 46.1 µM), inactives show at the highest dose re-replication activation, most hits filed as activators; 1.8% of 340,000 active; also: % of control where 0% means no effect; nearly all actives have a fitted effect of over 55% in size
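Image-based read-out: total Hoechst fluorescence of nuclei (405 nm excitation, 500-530 nm emission), with hits raising the fraction of high-intensity nuclei. SW480 colon cells incubated 48 hr with compounds at 37 C.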
HT1080 IDH1KD tx: qHTS for induction of synthetic lethality in tumor cells producing 2HG: qHTS for the HT-1080-IDH1KD cell line; HT-1080 IDH1 knockdown viability, ATP luminescence, 48 h; 2% of 360,000 active; Potency, µM (titrated, usually from 46.1 µM), for the others: at the highest dose activity, negative = toxicity, usual class: cytotoxic;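 also: 0% = DMSO wells and -100% = cell-free medium wells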
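HT-1080-IDH1KD cells (IDH1 knocked down), 750/well in RPMI with 5% FBS, treated with compound 48 h at 37 degrees C. Viability by CellTiter-Glo luminescence, normalised to DMSO and no-cell wells; concentration-response curves classed.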
KB-V1 cytotox: qHTS assay for MDR1-selective chemotherapeutics: Primary screen using the drug-selected MDR subline cells KB-V1; 3.4% of 400,000 active; KB-V1 MDR cells viability, CellTiter-Glo, 72 h; Potency, µM (titrated, usually from 46.1 µM), most hits filed as cytotoxic; also: % is scaled to controls: 0 for no effect and ±100 for the full control effect; nearly all actives have a fitted effect of over 60% in size
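Readout: CellTiter-Glo luminescence, 10 min after addition. Cells: KB-V1 MDR subline, 72 h at 37 degrees C with compound. Analysis: corrected, normalized data fitted to concentration-effect curves.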
Starred values were filed as active, the others as inactive; i = inactive; u = inconclusive; x = not tested or not shown. Only some compounds are listed: those with a hit (about 7.9% of all), similar ones and a draw of the others. Calls follow the shape of the dose curve; as a rule, active = well fitted curve in the direction sought with a large enough effect; inconclusive = small, poorly fitted or top-dose-only effect, or another doubt; inactive = no such curve, though single readings can be large; an effect the other way counts as inactive or inconclusive. Potency is read from the fitted curve at half-maximal effect.

SMILES	KB-3-1 cytotox	HT1080NT lethal	MCF10A rereplic	SW480 rerep	HT1080 IDH1KD tx	KB-V1 cytotox
COc1ccc(-c2n[nH]c(C)c2-c2cnn(-c3ccccc3)c2)c(O)c1	i	-7%	21µM*	u	-13%	u
COc1cc(CNC(=O)c2cc3ccccc3oc2=O)cc(OC)c1OC	i	14%	15%	-42%	4%	i
Cc1ccc(OCCC(=O)OC(C)C(=O)Nc2ccc(Cl)cn2)cc1 (stereo unspecified)	i	-10%	-1%	2%	-11%	i
O=C(O)C(=Cc1ccc([N+](=O)[O-])cc1)c1cccc(Cl)c1	i	-2%	x	x	0%	i
C/C(=N\NC(=O)C1(C)CC1(Br)Br)c1ccc([N+](=O)[O-])cc1 (stereo unspecified)	i	1%	2%	-11%	0%	i
COc1ccc(-c2n[nH]c3c2CN(C(=O)c2ccc(OC)c(OC)c2)CC3)cc1	7.3µM*	-27%	21µM*	u	21µM*	u
Cc1ccc(C(=O)Nc2ccc(Cl)c(-c3nc4ncccc4o3)c2)c(C)c1	i	x	x	x	x	i
CCN(CC)C(=O)c1ccc2sc([C@@H]3O[C@H](CO)[C@H](O)[C@H](O)[C@H]3O)nc2c1	i	20%	x	x	19%	i
CCOc1ccc(NC(=O)c2c(NC(=O)c3cccs3)sc3c2CCC(C(C)(C)C)C3)cc1 (stereo unspecified)	i	x	x	x	x	i
CCc1ccccc1NC(=O)Cn1c(=O)n(Cc2ccccc2)c(=O)c2c(C)c(C(=O)N(C)C)sc21	i	x	x	x	x	i
O=C(NCc1ccc2c(c1)OCO2)c1cc([N+](=O)[O-])ccc1N1CCCCC1	2.1µM*	7.3µM*	2.6µM*	5.8µM*	8.2µM*	u
CCCCCCCCCCCCCCCCCCOC[C@H](COP(=O)([O-])OCC[N+](C)(C)C)OC	x	x	u	21µM*	x	x
CCOc1ccc(C(=O)N/N=C(\c2ccccc2)c2ccccn2)cc1	u	u	28%	8.2µM*	2.3µM*	i
Cc1ccc(S(=O)(=O)CC(=O)Nc2nc3ccccc3s2)cc1	i	-8%	25%	-5%	1%	i
O=C(C1=C[C@@H](C2CCCCC2)C[C@@H](OCc2ccc(CO)cc2)O1)N1CCOCC1	i	-8%	6%	0.18µM*	-3%	i
O=CNc1ccc2c(c1)Cc1cc([N+](=O)[O-])ccc1-2	2.3µM*	5.8µM*	u	3.3µM*	5.2µM*	u
CC1CCN(C(=O)Cn2nnc(-c3ccc(C(C)C)cc3)n2)CC1	i	4%	32%	-10%	-1%	i
CSC1=NC(C(Cl)(Cl)Cl)N=C(c2ccccc2)N1 (stereo unspecified)	3.3µM*	u	u	u	21µM*	5.8µM*
O=c1[nH]c(/C=C/c2ccccc2Cl)nc2ccccc12	u	-3%	16%	18µM*	-1%	i
COc1ccc(CN2C[C@H]3CCCN3c3cc(Br)ccc3S2(=O)=O)cc1	1.8µM*	u	1.2µM*	1.6µM*	2.6µM*	u
Cc1ccc(NC(=O)c2ccc(N3CCCC3=O)cc2)cc1S(=O)(=O)N1CCCCC1	i	0%	-2%	-3%	11%	i
O=C(NC1=C(Nc2ccc(Cl)cc2)C(=O)c2ccccc2C1=O)c1ccccc1	18µM*	u	3%	u	-17%	21µM*
